# Screening results as filed in PubChem BioAssay.
# In the library only some 1.7% were active in any assay of this set; here they are far more common.
# EBV gp42 inh = Epstein-Barr virus gp42 inhibitors, primary screen, biochemical, uHTS, fluorescence polarization; Glycoprotein 42 (Epstein-Barr virus (strain AG876)), Q1HVG2; Fluorescence polarization binding assay, mP read-out; inhibition, % (tested at 21.74 µM); 220,000 compounds, 0.42% hits; AID 1085, 2008; in the data active = inhibition above about 50%
# eIF4E-4G inh = eIF4E–eIF4G protein interaction inhibitors, primary screen, biochemical, uHTS, TR-FRET, eIF4GI fragment; inhibition, % at 21.7 µM; TR-FRET eIF4E-eIF4GI(517-606) binding, 2 h; Eukaryotic translation initiation factor 4E (Mus musculus) + Eukaryotic translation …; 220,000 compounds, 0.37% hits;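 active = inhibition above about 30%, limit read from the data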
# MLLE-PAM2 inh = inhibitors of PABP1 MLLE–PAM2 peptide binding, primary screen, biochemical, fluorescence polarization, FITC-PAM2, GST-MLLE; Polyadenylate-binding protein 1 (Homo sapiens), P11940; inhibition, % at 20 µM; 360,000 compounds, 0.36% hits; in the data active = inhibition above about 35%, passing the limit was not always enough
# eIF4H FP inh = human eIF4H binding inhibitors, primary screen, translation initiation inhibitor project, biochemical, uHTS, fluorescence polarization; 290,000 compounds, 0.94% hits; Eukaryotic translation initiation factor 4H (Homo sapiens), Q15056; inhibition, % at 35 µM; eIF4H fluorescence polarization binding assay; AID 2012, 2009;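 note: calls also rest on retests at 20 µM and on dose response follow-up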
# PABP FP inh = PABP poly(A) RNA binding inhibitors, primary screen, biochemical, fluorescence polarization, uHTS | calls only at 35 µM | 290,000 compounds, 1% hits;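 note: calls also rest on retests at 20 µM and on dose response follow-up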
# A number is an active result; n = inactive; u = inconclusive; x = no result given; + = active, no number; [ ] = dose if it differs, or a comment. Unless noted, the rule behind the calls is not given here.
SMILES,EBV gp42 inh,eIF4E-4G inh,MLLE-PAM2 inh,eIF4H FP inh,PABP FP inh
O=C1C(Cl)=C(NC(=O)c2ccccc2)C(=O)C(Cl)=C1NC(=O)c1ccccc1,x,x,57,n,n
COc1ccc(S(=O)(=O)N2CCCC(C(=O)NCCN3CCOCC3)C2)cc1C (configuration not stated),x,x,n,n,n
Cc1onc(-c2ccccc2)c1C(=O)N/N=C/c1ccco1,n,n,n,n,n
Cn1cnc([N+](=O)[O-])c1S(=O)(=O)Oc1ccc(Cl)cc1,x,x,41,x,x
CN(C)c1ccc(S(=O)(=O)N2CCCCC2)cc1NC(=O)C1=COCCO1,x,x,n,n,n
O=Cc1cccc(OC(=O)/C=C/c2ccco2)c1,x,x,n,89,+
O=C(Nc1ccc(C(F)(F)F)cc1[N+](=O)[O-])O[C@H]1[C@H](Cc2ccccc2)NS(=O)(=O)[C@H]2C[C@@H]3C=C[C@]12O3,x,x,n,x,x
O=C1CCCC2=C1Sc1ccc(Cl)cc1N2,53.8,n,n,u,u
CCCCOCCCN1CC(=O)N2[C@@H](Cc3c([nH]c4ccccc34)C2(C)C)C1=O,x,x,n,n,n
COc1ccc(Nc2ccc(N3C(=O)CC(C)C3=O)cc2[N+](=O)[O-])cn1 (configuration not stated),n,n,40.3,n,+
Cc1ccc(-n2c(C)cc(=O)cc2C)c(C)c1,n,n,n,n,n
CC(C)Oc1ccc(C(=O)NC2=NCCS2)cc1,n,n,40,n,n
CCOC(=O)N1CCN(C(=O)CSc2nc(=O)n3ccccc3n2)CC1,x,x,n,x,x
O=C(Nc1ccc(S(=O)(=O)Nc2nccs2)cc1)c1nn(-c2ccc(F)cc2)ccc1=O,x,x,n,80,+
COc1cccc(-c2nc(-c3ccccc3)nc(N3CCN(C)CC3)c2C#N)c1,n,n,n,+,n
O=C(CSc1ccc(-c2ccncc2)nn1)c1ccccc1,n,n,38,n,n
COCOCCn1cc(CN2CCS(=O)(=O)N(Cc3ccc(-c4cccc(N(C)C)c4)cc3)C(C(C)C)C2=O)nn1 (configuration not stated),x,x,n,x,x
COc1ccccc1N1CCN(S(=O)(=O)c2cc(Br)cnc2N)CC1,x,x,n,x,x
COC(=O)c1ccc(OC(=O)/C=C/c2ccco2)cc1,x,x,n,n,n
Cc1sccc1C1C(C#N)=C(N)SC(N)=C1C#N,n,n,x,n,n
O=C(/C=C/c1ccco1)N/C(=C\c1ccco1)C(=O)NCCc1nc2ccccc2[nH]1,n,n,n,77,+
CCCSCCCNC(=O)CC1Oc2ccccc2NC1=O (configuration not stated),68,n,n,n,n
COc1ccc(N2C(=O)CSC2c2ccccc2F)c(OC)c1 (configuration not stated),x,x,n,n,n
CCOc1cc(C2C(C#N)=C(N)OC(C)=C2C(C)=O)cc(Br)c1O (configuration not stated),51,n,n,u,u
Cc1cc2nc3c(=O)n(C4CCCCC4)c(=O)[nH]c3nc2cc1N,141,n,n,u,n
SMILES,EBV gp42 inh,eIF4E-4G inh,MLLE-PAM2 inh,eIF4H FP inh,PABP FP inh
Cc1cc(NC(=O)CSc2ccccc2)no1,n,65.7,n,n,n
COc1ccc(/C=C/C(=O)Nc2c(C)nn(C)c2C)cc1COc1ccc(Cl)cc1Br,n,n,n,n,n
CC(C)C(=O)Nc1cccc(NC(=S)NC(=O)c2ccc([N+](=O)[O-])cc2)c1,n,n,n,n,n
Nc1cc2nc3ccccc3oc-2cc1=O,n,n,n,n,+
CCCC[n+]1c(C)sc2cc(OC)ccc21,n,n,n,n,+
N#CC1=C(N)SC(N)=C(C#N)C1CCC1CCCCC1,n,n,x,n,+
c1cn2c(-c3ccoc3)cncc2n1,x,x,n,x,x
Cc1ccc(C(=O)O)cc1NS(=O)(=O)c1ccc2c(c1)oc(=O)n2C,x,x,n,n,+
O=C(N/N=C/c1ccc(-c2ccc(Cl)c(C(=O)O)c2)o1)c1cc2c(ccc3ccccc32)o1,n,n,n,76,+
O=C(O)c1ccc(-n2c(-c3cc(-c4ccco4)[nH]n3)n[nH]c2=S)cc1,n,n,n,86.9,+
Clc1ccc(OCc2nnc(-c3ccccc3Br)o2)c(Cl)c1,90.6,n,n,n,n
COc1ccc(-c2noc(CSc3nc(N)c(-c4ccccc4)c(=O)[nH]3)n2)cc1OC,n,46[fluorescence artefact?],n,n,n
O=C(Cn1c(=O)c2cccn2c2cccnc21)N1CCN(c2ccccc2F)CC1,x,x,n,n,n
CSc1ccc(CN2CCC2(C)C(=O)NCc2cccs2)cc1 (configuration not stated),x,x,n,x,x
N#Cc1c(-c2ccc(Cl)cc2)n(O)c2ccccc12,x,x,n,x,x
CCC(SCC(=O)OC)C(=O)Nc1nnc(C(C)C)s1 (configuration not stated),n,n,39,n,n
O=C(Nc1ccccc1C(F)(F)F)C1CCN(C(=O)c2cccs2)CC1,x,x,n,n,n
O=[N+]([O-])c1cccc(-c2ccc(/C=N/n3c(-c4ccccc4)n[nH]c3=S)o2)c1,n,75[fluorescence artefact?],n,n,n
O=C(OCC(=O)N1CCCCCC1)c1ccccc1Br,x,x,n,x,x
CCCNC(=O)c1ccc2c(=O)c(O)c(-c3cccc(Br)c3)[nH]c2c1,n,n,n,n,n
Cc1cc(=O)[nH]c(SCn2nnc3ccccc3c2=O)n1,n,n,43,n,n
CCCN(C(=O)c1cc2c(s1)CCC2)c1c(N)n(Cc2ccccc2)c(=O)[nH]c1=O,n,n,n,96,+
O=CN/C=C/c1cc(O)ccc1O,n,n,n,94,+
CCNC(=S)NS(=O)(=O)c1ccc(C)cc1,n,n,41,n,n
CCOc1cc(Br)c(Br)c(C=Nc2ccc(NC(C)=O)cc2)c1O,131.2,n,n,n,n
SMILES,EBV gp42 inh,eIF4E-4G inh,MLLE-PAM2 inh,eIF4H FP inh,PABP FP inh
CCc1ccc(C2CC(=O)N3CN(c4ccccc4)CSC3=C2C#N)cc1 (configuration not stated),n,n,n,n,n
COc1ccc(COCC(O)CN2CCN(S(=O)(=O)c3c(F)cccc3F)CC2)cc1OC (configuration not stated),x,x,n,x,x
Cc1cc(O)c(/C=N/OCc2ccc(Cl)cc2Cl)c(=O)o1,n,75.6,n,n,n
Oc1cccc(NC(=S)N=Nc2c(O)[nH]c3ccccc23)c1,n,n,38.2,n,n
C=C(C)C(=O)Nc1cccc(C2=NOC3(C2)C[C@H](C(N)=O)N(C(=O)CC#N)C3)c1 (some centres not stated),n,n,x,89,n
CC(C)n1nnnc1SCC(=O)NC1CCCC1,x,x,n,n,n
O=C(NCCNC(=O)c1ccccn1)c1ccc(-c2ccccc2)cc1,x,x,n,n,n
CCOc1ccc(-n2ccc(=O)c(C(=O)Nc3ccc(S(=O)(=O)Nc4nccs4)cc3)n2)cc1,x,x,n,n,n
Cc1ccc(-n2c(=O)c3c4c(sc3n3c(=S)[nH]nc23)CCC4)cc1,n,n,n,n,n
Cc1ccc(/C=C2\Oc3cc(OCC(=O)NN)ccc3C2=O)o1,x,x,n,73,n
CCCc1ccc(-c2cc(C(=O)N/N=C/c3ccc([N+](=O)[O-])o3)c3ccccc3n2)cc1,n,n,n,n,n
O=[N+]([O-])c1ccccc1/C=C/C=N/n1c(-c2ccc(Cl)cc2)n[nH]c1=S,86,n,n,n,n
